Screening results as filed in PubChem.
G9a block: inhibitors of human histone lysine methyltransferase G9a; Q96KQ7; G9a H3K9 monomethylation, AlphaScreen, 2 h; Potency, µM (highest dose often 102 µM), hits mostly inhibitors; hit rate 8.8% among 350,000; AID 504332; further: nearly all actives have a fitted effect of over 75% in size
Target sequence (Q96KQ7 913-1193 limits assumed): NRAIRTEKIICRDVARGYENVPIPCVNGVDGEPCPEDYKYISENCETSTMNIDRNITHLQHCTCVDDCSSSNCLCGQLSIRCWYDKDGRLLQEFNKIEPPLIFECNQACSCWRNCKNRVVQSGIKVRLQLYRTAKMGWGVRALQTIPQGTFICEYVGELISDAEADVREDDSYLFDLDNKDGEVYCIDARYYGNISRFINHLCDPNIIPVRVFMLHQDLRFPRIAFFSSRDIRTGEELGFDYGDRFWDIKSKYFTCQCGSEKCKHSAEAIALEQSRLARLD
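Using a bead-based AlphaScreen, monomethylated H3K9 product from 2 h room-temperature reactions (G9a 20 nM, peptide 500 nM, SAM 20 uM) was detected with 0.5 ug/mL rabbit anti-H3K9me1 antibody.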
Sfp PPTase inh: Sfp phosphopantetheinyl transferase inhibition; Biochemical Sfp PPTase activity, qHTS; Potency, µM, most hits filed as inhibitors; hit rate 3.5% among 310,000;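 further: the enzyme is Sfp with the accession as filed and its product quenches rhodamine fluorescence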
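Buffer: 50 mM Hepes-Na pH 7.6, 10 mM MgCl2, 0.01% Nonidet P-40, 0.01% BSA. Enzyme 15 nM, pre-exposed to compound 15 min; substrates then added and fluorescence change tracked over 30 min.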
HP1b chromo inh: HP1-beta chromodomain-methylated histone interaction inhibition; hit rate 0.56% among 390,000; Potency, µM (highest dose often 114 µM), most hits filed as inhibitors; P83916; AlphaScreen HP1-beta / biotin-H3K9me3 peptide binding; further: nearly all actives have a fitted effect of over 70% in size
Target sequence (P83916 whole entry, looked up): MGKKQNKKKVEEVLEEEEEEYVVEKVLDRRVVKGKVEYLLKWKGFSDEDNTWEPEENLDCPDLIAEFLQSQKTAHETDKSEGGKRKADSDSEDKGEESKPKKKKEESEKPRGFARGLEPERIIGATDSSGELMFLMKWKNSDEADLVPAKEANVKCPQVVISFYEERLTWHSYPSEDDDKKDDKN
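HP1-beta protein (50 nM final) preincubated 30 min at room temperature with biotinylated H3(1-18)K9me3 peptide (50 nM) in PBS pH 7.4, 0.01% Tween-20, then compound added for 30 min. AlphaScreen streptavidin donor/nickel chelate acceptor beads (10 ug/mL final), 30 min dark, luminescence read.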
L3MBTL1 block: blocks human L3MBTL1. Q9Y468. AlphaScreen L3MBTL1–H3K9me1 peptide binding. Potency, µM (doses to about 57.1 µM), usual class: inhibitors. hit rate 0.66% among 230,000. AID 485360; further: nearly all actives have a fitted effect of over 60% in size
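L3MBTL1 (50 nM) pre-complexed 30 min with biotinylated H3(1-15)K9me1 peptide (75 nM), then compounds added for 30 min at room temperature; AlphaScreen streptavidin donor/nickel chelate acceptor beads (10 ug/mL final) read after 30 min dark incubation.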
JMJD2A Tudor: JMJD2A Tudor domain (human) inhibition. O75164. AlphaScreen JMJD2A-Tudor / H3K4me3 peptide binding. Potency, µM (highest dose often 114 µM), actives largely listed as inhibitors. hit rate 4.4% among 390,000. AID 504339; further: nearly all actives have a fitted effect of over 50% in size
BAZ2B block: BAZ2B (human) inhibition. Q9UIF8. AlphaScreen BAZ2B-H3K14Ac peptide displacement. Potency, µM (titrated, usually from 114 µM), hits mostly inhibitors. hit rate 4.4% among 360,000. AID 504333; further: nearly all actives have a fitted effect of over 60% in size
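AlphaScreen displacement: compounds (up to 110uM) incubated 30 min at room temperature with a preformed 50 nM BAZ2B/50 nM biotinylated H3K14Ac peptide complex in PBS pH 7.4 with Tween-20. Donor and acceptor beads at 10 ug/mL final added, 20 min light-protected before reading.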
Of the large screens only hits and unclear results are named; the others gave an inactive call. The list is not random: actives were taken first. Their share in the collection is about 12%. The call rests on the fitted dose curve; in most records, active means well fitted curve in the direction sought with a large enough effect; inconclusive means small, poorly fitted or top-dose-only effect, or another doubt; inactive means no such curve, though single readings can be large; an effect the other way counts as inactive or inconclusive.

O=C(NCCN1CCCC1)c1ccc2c(c1)N(Cc1ccc(F)cc1)C(=O)c1ccccc1S2=O (stereo not given)	G9a block 39.8µM
Cc1ccc(N2CCN(C(=S)c3ccc(-c4ccccc4[N+](=O)[O-])o3)CC2)cc1	G9a block 7.08µM, Sfp PPTase inh 17.8µM, HP1b chromo inh 14.1µM, JMJD2A Tudor 31.6µM, BAZ2B block 10µM
Nc1ccc2nn(-c3ccccc3)nc2c1	none (no result: G9a block)
Cc1cc(C)c(OCCOCCN(C)C)c(Br)c1	G9a block 10µM, HP1b chromo inh inconclusive, JMJD2A Tudor 25µM, BAZ2B block inconclusive
CCC(C)NC(=O)Cn1c(=O)n(CC2CCC(C(=O)NC)CC2)c(=O)c2sccc21 (stereo not given)	none (no result: Sfp PPTase inh, L3MBTL1 block)
O=C(CC(=O)NC1CCCCC1)N/N=C/c1ccccc1[N+](=O)[O-]	G9a block 45µM (no result: L3MBTL1 block)
O=C(NCc1ccccc1Cl)C(=O)NCC(c1ccc2c(c1)OCO2)N1CCOCC1 (stereo not given)	none (no result: Sfp PPTase inh, L3MBTL1 block)
O=C(CN1C(=O)S/C(=C\c2ccc(-c3cc(C(=O)O)ccc3Cl)o2)C1=O)Nc1ccc2c(c1)OCO2	G9a block inconclusive, BAZ2B block 8.9µM (no result: HP1b chromo inh, L3MBTL1 block, JMJD2A Tudor)
COc1cc([N+](=O)[O-])ccc1NC(=O)NNC(=O)c1sccc1C	G9a block 71µM (no result: L3MBTL1 block)
Cc1cc(C)c(S(=O)(=O)NCCc2sc(-c3cccnc3)nc2C)c(C)c1	none (no result: Sfp PPTase inh, L3MBTL1 block)
COc1cccc(C2c3c(ncn(-c4cccc(F)c4)c3=N)Oc3ccc4ccccc4c32)c1 (stereo not given)	JMJD2A Tudor 50µM (no result: G9a block, Sfp PPTase inh, HP1b chromo inh, L3MBTL1 block, BAZ2B block)
N=c1n(CCN2CCCC2)c2ccccc2n1CC(O)c1ccco1 (stereo not given)	G9a block inconclusive, BAZ2B block inconclusive (no result: L3MBTL1 block)
CC(Sc1nc(N2CCOCC2)c2c(c1C#N)CC(C)(C)OC2)C(=O)O (stereo not given)	G9a block 50µM (no result: L3MBTL1 block)
CCOC(=O)c1[nH]c(C)c(CCC(=O)N2CCN(c3cc(C)ccc3C)CC2)c1C	JMJD2A Tudor inconclusive, BAZ2B block inconclusive (no result: Sfp PPTase inh, L3MBTL1 block)
CCOC(=O)CN1C(=O)S/C(=C\c2ccc(-c3cccc(C(=O)O)c3C)o2)C1=O	none (no result: G9a block, Sfp PPTase inh, L3MBTL1 block, BAZ2B block)
CCOc1ccc(CNC(=O)C2CCN(c3nc4ccccc4nc3C(F)(F)F)CC2)cc1OC	none (no result: Sfp PPTase inh, L3MBTL1 block)
COc1ccccc1OCCC(=O)NCc1ccc2c(c1)OCO2	JMJD2A Tudor 35.5µM (no result: L3MBTL1 block)
COCCCn1c(-c2ccc(S(=O)(=O)N3CCOCC3)cc2)csc1=Nc1ccccc1	G9a block inconclusive, HP1b chromo inh inconclusive, JMJD2A Tudor inconclusive, BAZ2B block inconclusive (no result: L3MBTL1 block)
CN1CCN(c2oc(-c3ccccc3F)nc2S(=O)(=O)c2ccc(Cl)cc2)CC1	JMJD2A Tudor inconclusive, BAZ2B block 35µM (no result: G9a block, L3MBTL1 block)
COc1cc(/C=C(/C#N)c2nc(-c3cc4ccccc4oc3=O)cs2)ccc1O	none (no result: Sfp PPTase inh, L3MBTL1 block)
CN(C)CCN1C(=O)c2ccccc2N(C)c2ccccc21	Sfp PPTase inh inconclusive (no result: HP1b chromo inh, L3MBTL1 block, JMJD2A Tudor, BAZ2B block)
O=S(=O)(NCCc1cn(S(=O)(=O)c2ccccc2)c2ccccc12)c1ccccc1	JMJD2A Tudor 50.1µM (no result: G9a block, Sfp PPTase inh, L3MBTL1 block, BAZ2B block)
CCc1ccc(OCCn2ccnc2)cc1	G9a block 22.4µM, HP1b chromo inh inconclusive, JMJD2A Tudor 28.2µM, BAZ2B block inconclusive
O=C(OCC#CCSc1nnc(-c2cccc3ccccc23)o1)c1cccc(F)c1	none (no result: G9a block, Sfp PPTase inh, HP1b chromo inh, L3MBTL1 block, BAZ2B block)
CCOc1cc(N2CCOCC2)c(OCC)cc1NC(=O)CSc1ccccc1C(=O)O	G9a block 7.9µM, BAZ2B block 79µM (no result: Sfp PPTase inh)
O=C(Nc1ccc(-n2nncc2-c2ccco2)cc1)c1ccc(F)cc1	G9a block 50µM, HP1b chromo inh inconclusive, JMJD2A Tudor inconclusive, BAZ2B block inconclusive
COc1ccc(-c2[nH]c(-c3cccc(OC)c3)nc2SCC(=O)NCc2ccco2)cc1	G9a block 18µM, JMJD2A Tudor inconclusive, BAZ2B block inconclusive
O=C(NCCCO)Nc1ccc2nc(-c3ccco3)c(-c3ccco3)nc2c1	G9a block 1.78µM, Sfp PPTase inh 14.1µM, BAZ2B block 3.55µM (no result: HP1b chromo inh, L3MBTL1 block, JMJD2A Tudor)
O=C(COC(=O)c1ccc(-c2ccc([N+](=O)[O-])cc2)o1)NC(=O)NC12CC3CC(CC(C3)C1)C2	G9a block inconclusive, HP1b chromo inh inconclusive, JMJD2A Tudor inconclusive, BAZ2B block inconclusive
Cc1cc(OCCCCCn2ccnc2)cc(C)c1Cl	JMJD2A Tudor inconclusive, BAZ2B block inconclusive (no result: L3MBTL1 block)
